According to PubChem BioAssay AID1159580 (chemical genetic matrix, 2015):
Out of some 5,500 compounds screened, about 2,000 (36%) were called active. Roughly 18% stayed inconclusive and do not appear here. No stated cut-off is given here; in the data, active means normalized growth mostly below about 0.91 (no sharp cut-off); inconclusive means no clear call, values can overlap the other calls; inactive means mostly above about 0.92. The list shows a part of the results.

Test: chemical genetic growth profiling, strain panel (AID 1159580);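 further: tested at 20 µM; growth read once vehicle control cultures reached saturation at 30 °C; 1 = growth at the plate median or of vehicle wells; lower values mean less growth of the strain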
Settings: growth OD

Measured: normalized growth

C[C@@H]1CC2C3CCC4=CC(=O)C=C[C@]4(C)[C@@]3(F)[C@@H](O)C[C@]2(C)[C@@]1(O)C(=O)COP(=O)(O)O (stereo partly drawn)
inactive: S. cerevisiae deletion strains, locus YJR066W, strain TOR1, hits give low values 0.95 | S. cerevisiae deletion strains, locus YJR075W, strain HOC1, hits give low values 1.02 | S. cerevisiae deletion strains, locus YKL009W, strain mrt4, hits give low values 1 | S. cerevisiae deletion strains, locus YKL068W, hits give low values 1.01 | S. cerevisiae deletion strains, locus YKL085W, strain MDH1 (second series), hits give low values 1.05 | S. cerevisiae deletion strains, locus YKL085W, strain MDH1, hits give low values 1.05 | S. cerevisiae deletion strains, locus YKL160W, strain elf1, hits give low values 0.965 | S. cerevisiae deletion strains, locus YKR001C, strain vps1, hits give low values 0.997 | S. cerevisiae deletion strains, locus YKR026C, strain gcn3, hits give low values 0.966 | S. cerevisiae deletion strains, locus YKR091W, strain srl3, hits give low values 0.982 | S. cerevisiae deletion strains, locus YLL001W, strain dnm1, hits give low values 0.931 | S. cerevisiae deletion strains, locus YLL026W, hits give low values 0.986 | S. cerevisiae deletion strains, locus YLL041C, strain sdh2, hits give low values 0.97 | S. cerevisiae deletion strains, locus YLR027C, strain aat2, hits give low values 0.975 | S. cerevisiae deletion strains, locus YLR039C, strain RIC1, hits give low values 1.02 | S. cerevisiae deletion strains, locus YLR058C, strain SHM2, hits give low values 1.01 | S. cerevisiae deletion strains, locus YLR102C, strain apc9, hits give low values 0.993 | S. cerevisiae deletion strains, locus YLR113W, strain HOG1, hits give low values 0.977 | S. cerevisiae deletion strains, locus YLR221C, strain rsa3, hits give low values 1.01 | S. cerevisiae deletion strains, locus YLR258W, strain gsy2, hits give low values 1 | S. cerevisiae deletion strains, locus YLR262C, strain YPT6 (second series), hits give low values 0.959 | S. cerevisiae deletion strains, locus YLR262C, strain YPT6, hits give low values 1.01 | S. cerevisiae deletion strains, locus YLR268W, strain sec22, hits give low values 0.996 | S. cerevisiae deletion strains, locus YLR320W, strain mms22, hits give low values 1.01 | S. cerevisiae deletion strains, locus YLR330W, strain CHS5, hits give low values 1.01 | S. cerevisiae deletion strains, locus YLR342W, strain FKS1 (second series), hits give low values 1.01 | S. cerevisiae deletion strains, locus YLR342W, strain FKS1, hits give low values 0.959 | S. cerevisiae deletion strains, locus YLR357W, strain rsc2, hits give low values 0.957 | S. cerevisiae deletion strains, locus YLR370C, strain arc18, hits give low values 0.972 | S. cerevisiae deletion strains, locus YLR371W, strain rom2, hits give low values 0.994 | S. cerevisiae deletion strains, locus YLR384C, strain iki3, hits give low values 0.959 | S. cerevisiae deletion strains, locus YLR418C, strain cdc73, hits give low values 1.01 | S. cerevisiae deletion strains, locus YML016C, strain PPZ1, hits give low values 1 | S. cerevisiae deletion strains, locus YML032C, strain rad52, hits give low values 0.991 | S. cerevisiae deletion strains, locus YML120C, strain ndi1, hits give low values 0.97 | S. cerevisiae deletion strains, locus YML124C, strain tub3, hits give low values 0.993 | S. cerevisiae deletion strains, locus YMR058W, strain fet3, hits give low values 0.978 | S. cerevisiae deletion strains, locus YMR078C, strain ctf18, hits give low values 0.987 | S. cerevisiae deletion strains, locus YMR125W, strain sto1, hits give low values 0.933 | S. cerevisiae deletion strains, locus YMR129W, hits give low values 0.987 | S. cerevisiae deletion strains, locus YMR205C, strain PFK2, hits give low values 0.981 | S. cerevisiae deletion strains, locus YMR223W, strain ubp8, hits give low values 1.01 | S. cerevisiae deletion strains, locus YMR231W, strain pep5, hits give low values 0.957 | S. cerevisiae deletion strains, locus YMR263W, strain SAP30, hits give low values 1.01 | S. cerevisiae deletion strains, locus YMR307W, strain GAS1, hits give low values 1.09 | S. cerevisiae deletion strains, locus YNL067W, strain RPL9B, hits give low values 1.01 | S. cerevisiae deletion strains, locus YNL071W, strain lat1, hits give low values 0.985 | S. cerevisiae deletion strains, locus YNL153C, strain GIM3, hits give low values 0.998 | S. cerevisiae deletion strains, locus YNL183C, strain NPR1, hits give low values 0.955 | S. cerevisiae deletion strains, locus YNL209W, strain ssb2, hits give low values 0.986 | S. cerevisiae deletion strains, locus YNL233W, strain BNI4, hits give low values 1.02 | S. cerevisiae deletion strains, locus YNL248C, strain rpa49, hits give low values 0.987 | S. cerevisiae deletion strains, locus YNL250W, strain rad50, hits give low values 0.993 | S. cerevisiae deletion strains, locus YNL271C, strain bni1, hits give low values 1.01 | S. cerevisiae deletion strains, locus YNL298W, strain CLA4, hits give low values 1.02 | S. cerevisiae deletion strains, locus YNL307C, strain MCK1, hits give low values 0.995 | S. cerevisiae deletion strains, locus YNL322C, strain KRE1 (second series), hits give low values 0.963 | S. cerevisiae deletion strains, locus YNR049C, strain mso1, hits give low values 0.98 | S. cerevisiae deletion strains, locus YNR052C, strain pop2, hits give low values 1.02 | S. cerevisiae deletion strains, locus YOL006C, strain TOP1, hits give low values 1.01 | S. cerevisiae deletion strains, locus YOL012C, strain htz1 1.85 | S. cerevisiae deletion strains, locus YOL147C, strain pex11, hits give low values 1.01 | S. cerevisiae deletion strains, locus YOR001W, strain rrp6, hits give low values 0.946 | S. cerevisiae deletion strains, locus YOR061W, strain CKA2, hits give low values 1.01 | S. cerevisiae deletion strains, locus YOR069W, strain VPS5, hits give low values 1.01 | S. cerevisiae deletion strains, locus YOR070C, strain gyp1, hits give low values 0.99 | S. cerevisiae deletion strains, locus YOR080W, strain dia2, hits give low values 0.94 | S. cerevisiae deletion strains, locus YOR083W, strain WHI5, hits give low values 0.959 | S. cerevisiae deletion strains, locus YOR106W, strain vam3, hits give low values 0.928 | S. cerevisiae deletion strains, locus YOR136W, strain idh2, hits give low values 1 | S. cerevisiae deletion strains, locus YOR144C, strain elg1, hits give low values 0.997 | S. cerevisiae deletion strains, locus YOR184W, strain ser1, hits give low values 0.99 | S. cerevisiae deletion strains, locus YOR231W, strain MKK1, hits give low values 1.01 | S. cerevisiae deletion strains, locus YOR265W, strain rbl2, hits give low values 0.974 | S. cerevisiae deletion strains, locus YOR270C, strain vph1, hits give low values 1 | S. cerevisiae deletion strains, locus YOR290C, strain snf2, hits give low values 1.01 | S. cerevisiae deletion strains, locus YOR316C, strain cot1, hits give low values 1 | S. cerevisiae deletion strains, locus YPL051W, strain arl3, hits give low values 1.01 | S. cerevisiae deletion strains, locus YPL078C, strain atp4, hits give low values 0.935 | S. cerevisiae deletion strains, locus YPL106C, strain sse1, hits give low values 0.966 | S. cerevisiae deletion strains, locus YPL240C, strain hsp82, hits give low values 0.976 | S. cerevisiae deletion strains, locus YPL256C, strain CLN2, hits give low values 0.985 | S. cerevisiae deletion strains, locus YPR119W, strain clb2, hits give low values 0.993 | S. cerevisiae deletion strains, locus YPR141C, strain kar3, hits give low values 0.994 | S. cerevisiae deletion strains, locus YPR163C, strain tif3, hits give low values 0.995 | S. cerevisiae deletion strains, locus YPR167C, strain met16, hits give low values 0.997 | S. cerevisiae deletion strains, strain wtn01, hits give low values 1 | S. cerevisiae strains, strain wild type, hits give low values 1.01
